Compounds with a hit are over-represented: about 12% of the library has one in this group of screens.
G9a inh-1 = qHTS Assay for Inhibitors of Histone Lysine Methyltransferase G9a; 350,000 tested, 8.8% active; AID 504332, 2011; G9a H3K9 monomethylation, AlphaScreen, 2 h; Potency, µM (highest dose often 102 µM), without a hit: at the highest dose activity, negative = inhibition, usual class: inhibitors; note: potency is the fitted concentration of half-maximal effect; % is set by controls: 0 for no effect and ±100 for the full control effect; nearly all actives have a fitted effect of over 75% in size
Target sequence (Q96KQ7 913-1193 limits assumed): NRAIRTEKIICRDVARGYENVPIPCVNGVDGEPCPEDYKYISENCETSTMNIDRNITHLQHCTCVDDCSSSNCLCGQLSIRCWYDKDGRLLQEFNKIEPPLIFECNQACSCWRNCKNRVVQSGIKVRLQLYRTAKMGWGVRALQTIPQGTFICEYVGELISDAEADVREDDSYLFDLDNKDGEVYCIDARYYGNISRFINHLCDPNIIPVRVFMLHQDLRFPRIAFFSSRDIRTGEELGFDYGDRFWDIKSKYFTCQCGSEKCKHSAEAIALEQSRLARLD
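Chemiluminescent proximity detection of H3K9 monomethylation, read after 10 min bead incubation in the dark. Reaction: 20 nM G9a, 500 nM biotin-H3K9 peptide, 20 uM SAM cofactor, 2 h, room temperature, following 15 min enzyme-compound preincubation.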
BAZ2B inh = qHTS Assay for Inhibitors of BAZ2B; 360,000 tested, 4.4% active; AID 504333, 2011; AlphaScreen BAZ2B-H3K14Ac peptide displacement; Potency, µM (top dose mostly 114 µM), for inactives: at the top dose activity change, negative = inhibition, most hits filed as inhibitors; note: potency is the fitted concentration of half-maximal effect; % is set by controls: 0 for no effect and ±100 for the full control effect; nearly all actives have a fitted effect of over 60% in size
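In this displacement format the biotinylated H3(5-23) peptide acetylated at Lys14 serves as ligand at 50 nM, with BAZ2B at 50 nM in PBS pH 7.4 containing 0.01% Tween-20. Donor and acceptor beads are 10 ug/mL final.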
PI5P4Ka inh = qHTS for Inhibitors of phosphatidylinositol 5-phosphate 4-kinase (PI5P4K) | Phosphatidylinositol 5-phosphate 4-kinase type-2 alpha (Homo sapiens), P48426 | 330,000 tested, 1.2% active | PI5P4Kalpha enzyme, ADP-Glo luminescence, 60 min; active compounds read low | max response, %; active = max response of -50% or lower; inconclusive = between -30% and -50%; inactive = -30% or higher; note: value at the top dose of about 77 µM; % is set by controls: 0 for no effect and ±100 for the full control effect
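Single end-point luminescence (ADP-Glo) quantified ADP from PI5P4Kalpha turnover; ATP 5 microM final, 1 h at RT, 0.1% CHAPS and 0.28 mM EGTA in HEPES pH 7.4.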
HP1b chromo inh = HTS for Inhibitors of HP1-beta Chromodomain Interactions with Methylated Histone Tails; AlphaScreen HP1-beta / biotin-H3K9me3 peptide binding; AID 540317, 2011; 390,000 tested, 0.56% active; Potency, µM (titrated, usually from 114 µM), for the others: at the highest dose activity change, negative = inhibition, most hits filed as inhibitors; Chromobox protein homolog 1 (Homo sapiens), P83916; note: potency is the fitted concentration of half-maximal effect; nearly all actives have a fitted effect of over 70% in size
Target sequence (P83916 whole entry, looked up): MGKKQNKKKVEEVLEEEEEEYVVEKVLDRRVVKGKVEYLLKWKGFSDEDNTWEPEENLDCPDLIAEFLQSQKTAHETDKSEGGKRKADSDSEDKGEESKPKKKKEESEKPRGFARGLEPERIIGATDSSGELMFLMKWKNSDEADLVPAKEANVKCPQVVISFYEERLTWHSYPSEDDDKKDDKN
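Compound inhibition of the preformed complex between 50 nM HP1-beta and 50 nM biotinylated H3K9me3 peptide was read by AlphaScreen. Buffer was PBS pH 7.4 with 0.01% Tween-20. Incubations ran 30 min at room temperature, with 10 ug/mL donor/acceptor beads.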
JMJD2A Tudor = qHTS Assay for Inhibitors of JMJD2A-Tudor Domain; AlphaScreen JMJD2A-Tudor / H3K4me3 peptide binding; AID 504339, 2011; Lysine-specific demethylase 4A (Homo sapiens), O75164; 390,000 tested, 4.4% active; Potency, µM (highest dose often 114 µM), for inactives: at the highest dose activity change, negative = inhibition, usual class: inhibitors; note: potency is the fitted concentration of half-maximal effect; % is set by controls: 0 for no effect and ±100 for the full control effect; nearly all actives have a fitted effect of over 50% in size
PLK1 PBD inh = qHTS for Inhibitors of PLK1-PDB (polo-like kinase 1 - polo-box domain): Primary Screen | Plk1 PBD binding of FITC phosphopeptide, fluorescence polarization | 360,000 tested, 2.8% active | AID 720504, 2013 | Potency, µM, for the others: max response, negative = inhibition, actives largely listed as inhibitors; note: potency is the fitted concentration of half-maximal effect; series mostly up to about 57 µM; % is set by controls: 0 for no effect and ±100 for the full control effect; nearly all actives have a fitted effect of over 65% in size
G9a inh-2 = qHTS Assay for Inhibitors of Histone Lysine Methyltransferase G9a: Hit Confirmation | 370 tested, 89% active | shares compounds with JMJD2A Tudor | G9a H3K9 monomethylation, AlphaScreen, 2 h | Potency, µM, hits mostly inhibitors; note: potency is the fitted concentration of half-maximal effect; nearly all actives have a fitted effect of over 65% in size
* hit, by the source's call; ? = inconclusive; . = no result given; [ ] = dose if it differs, or a comment. Unless noted, calls come from the whole dose curve; as a rule, active = well fitted curve in the direction sought with a large enough effect; inconclusive = small, poorly fitted or top-dose-only effect, or another doubt; inactive = no such curve, though single readings can be large; an effect the other way counts as inactive or inconclusive.

SMILES	G9a inh-1	BAZ2B inh	PI5P4Ka inh	HP1b chromo inh	JMJD2A Tudor	PLK1 PBD inh	G9a inh-2
CC(OC(=O)c1cccc(S(=O)(=O)N2CCOCC2)c1)C(=O)NC1CCCCC1C (stereo not drawn)	?	24%	-9	50%	-1%	3%	35*
CC(=O)Nc1cccc(-c2ccnc3c2CC(C)(C(=O)Nc2ccc(Cl)cc2)O3)c1 (stereo not drawn)	.	.	-3	.	.	-2%	.
O=C(NCCCN1CCOCC1)C1CCN(S(=O)(=O)c2cccc(C(F)(F)F)c2)CC1	30%[12.7 µM]	-4%	4	32%	4%	-1%	.
C=CCOc1c(Cl)cc(CNc2ccc(N(C)C)cc2)cc1OC	1.8µM*	25µM*	.	16µM*	18µM*	-9%	5.6*
COc1ccc(Br)cc1CN1CCCCCCC1	2.8µM*	50µM*	.	?	4µM*	5%	13*
CCc1ccccc1NC1c2ccccc2C(=O)N1Cc1ccco1 (stereo not drawn)	?	-37%	9	2%	-33%	2%	.
CN(C)c1ccc(Nc2nc(-c3cccnc3)cs2)cc1	?	?	1	-6%	-34%	-3%	0.5*
COc1ccc(Nc2nnc(SCC(=O)NC3CCCC3)s2)cc1	.	.	-11	.	.	-5%	.
Cc1cc(C)c(CN2C(=O)c3ccccc3S(=O)(=O)c3ccc(C(=O)OCC4CCCO4)cc32)c(C)c1 (stereo not drawn)	-8%[59 µM]	-10%	.	11%	-22%	.	.
CCOC(=O)C1(Cc2cccc(OC)c2)CCCN(C(=O)c2cc(C)on2)C1 (stereo not drawn)	?	-3%	-5	28%	-1%	2%	.
CCOc1nc(NCCc2ccc(OC)c(OC)c2)nc(N2CCN(c3ccc(OC)cc3)CC2)n1	?	-24%	0	35%	2%	-5%	2*
Cn1nnc(NC(=S)NC(=O)c2cccs2)n1	0.79µM*	?	-5	-37%	3.2µM*	-12%	7.1*
Cc1nc2ccc(CCO)cc2s1	1.1µM*	1%	0	40%	-6%	-18%	?
Cc1ccc(S(=O)(=O)N2C[C@H]3C(=O)C[C@@H](c4ccc(Cl)cc4)N(S(=O)(=O)c4ccc(C)cc4)[C@H]3C[C@H]2c2ccc(Cl)cc2)cc1	.	.	1	.	.	0%	.
CCN1CCN(c2ccc(NC(=O)c3cc4ccccc4cc3OC)cc2C)CC1	?	-37%	-2	18%	-32%	5%	3.2*
Cc1c(N2C(=O)/C(=C/c3cccc4ccccc34)SC2=S)c(=O)n(-c2ccccc2)n1C	.	.	.	?	?	-13%	.
O=C(NN1CCOCC1)c1ccc(Cl)cc1Cl	.	.	-8	40%	-1%	-12%	.
CN(CC(=O)Nc1ccccc1N1CCCC1)S(=O)(=O)c1ccc(F)cc1	-18%[2.33 µM]	-34%	8	-2%	-28%	-3%	.
